Data reported in PMC11006913.
Where a chain is given by its changes, count along the chain named.

Legend:
Assay in all cases: PBM; 200 nM protein, PBS
Conditions in all cases: dsDNA, one strand shown
[1] = molecular target: HOXB4 (Homo sapiens, UniProt P17483 148-234)
[2] = molecular target: HOXB9 (Homo sapiens, UniProt P17482 171-250, T197M)
[3] = molecular target: HOXC9 (Homo sapiens, UniProt P31274 178-260, K195R)
[4] = molecular target: T1, VENTX (Homo sapiens, UniProt O95231 78-163)
T1 sequence: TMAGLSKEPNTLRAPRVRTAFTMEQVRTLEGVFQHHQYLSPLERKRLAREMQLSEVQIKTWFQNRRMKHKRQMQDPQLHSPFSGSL

[5] = molecular target: HOXC10 (Homo sapiens, UniProt Q9NYD6 254-340)
[6] = molecular target: T2, PAX4 (Homo sapiens, UniProt O43316 9-242, R200K)
T2 sequence: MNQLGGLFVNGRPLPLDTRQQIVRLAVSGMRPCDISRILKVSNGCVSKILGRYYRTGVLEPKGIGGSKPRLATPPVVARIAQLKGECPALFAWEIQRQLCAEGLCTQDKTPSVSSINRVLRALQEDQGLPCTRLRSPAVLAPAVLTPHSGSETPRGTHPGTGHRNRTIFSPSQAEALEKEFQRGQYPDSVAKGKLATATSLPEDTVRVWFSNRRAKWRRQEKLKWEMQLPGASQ

[7] = molecular target: T3, PAX4 (Homo sapiens, UniProt O43316 9-242)
T3 sequence: T2 sequence with K192R

[8] = molecular target: HOXB9 (Homo sapiens, UniProt P17482 171-250)
[9] = molecular target: HOXC9 (Homo sapiens, UniProt P31274 178-260)
[10] = molecular target: HOXC9 (Homo sapiens, UniProt P31274 178-260, R193K)
[11] = molecular target: T4, PAX4 (Homo sapiens, UniProt O43316 9-242, F177V)
T4 sequence: T2 sequence with F169V, K192R

[12] = molecular target: HOXC10 (Homo sapiens, UniProt Q9NYD6 254-340, K271E)
[13] = molecular target: T5, PAX4 (Homo sapiens, UniProt O43316 9-242, F177Y)
T5 sequence: T2 sequence with F169Y, K192R

[14] = molecular target: VAX1 (Homo sapiens, UniProt Q5SQQ9 86-172)
[15] = molecular target: HOXB9 (Homo sapiens, UniProt P17482 171-250, R186Q)
[16] = molecular target: HOXC9 (Homo sapiens, UniProt P31274 178-260, R222W)
[17] = molecular target: T6, PAX4 (Homo sapiens, UniProt O43316 9-242, R227W)
T6 sequence: T2 sequence with K192R, R219W

[18] = molecular target: HOXA2 (Homo sapiens, UniProt O43364 129-215, Y150S)
[19] = molecular target: HOXA2 (Homo sapiens, UniProt O43364 129-215)
[20] = molecular target: HOXB6 (Homo sapiens, UniProt P17509 132-218)
Sequence of HOXB6 (P17509 132-218): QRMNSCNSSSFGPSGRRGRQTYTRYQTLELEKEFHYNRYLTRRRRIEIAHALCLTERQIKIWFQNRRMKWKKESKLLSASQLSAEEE

Sequence of HOXB9 (Homo sapiens, UniProt P17482 171-250, T197M) (P17482 171-250 T197M): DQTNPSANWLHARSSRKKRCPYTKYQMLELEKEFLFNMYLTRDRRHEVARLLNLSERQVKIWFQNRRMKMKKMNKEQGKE
Sequence of VAX1 (Q5SQQ9 86-172): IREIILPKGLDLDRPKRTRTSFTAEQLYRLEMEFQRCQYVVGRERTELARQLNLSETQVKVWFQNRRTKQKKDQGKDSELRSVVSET
Sequence of HOXB4 (P17483 148-234): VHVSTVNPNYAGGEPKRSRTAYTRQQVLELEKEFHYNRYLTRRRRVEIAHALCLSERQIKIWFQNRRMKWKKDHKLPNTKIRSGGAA
Sequence of HOXB9 (Homo sapiens, UniProt P17482 171-250, R186Q) (P17482 171-250 R186Q): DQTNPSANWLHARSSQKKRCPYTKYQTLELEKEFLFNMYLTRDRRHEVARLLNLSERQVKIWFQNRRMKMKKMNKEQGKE
Sequence of HOXC9 (Homo sapiens, UniProt P31274 178-260, R193K) (P31274 178-260 R193K): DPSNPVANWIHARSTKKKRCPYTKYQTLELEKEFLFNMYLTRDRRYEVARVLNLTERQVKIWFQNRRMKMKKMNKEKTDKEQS
Sequence of HOXC10 (Homo sapiens, UniProt Q9NYD6 254-340, K271E) (Q9NYD6 254-340 K271E): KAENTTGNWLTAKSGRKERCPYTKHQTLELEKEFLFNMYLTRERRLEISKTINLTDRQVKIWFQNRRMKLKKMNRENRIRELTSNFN
Sequence of HOXC9 (Homo sapiens, UniProt P31274 178-260) (P31274 178-260): as the sequence (P31274 178-260 R193K) above, with K16R counted along it
Sequence of HOXC10 (Homo sapiens, UniProt Q9NYD6 254-340) (Q9NYD6 254-340): as the sequence (Q9NYD6 254-340 K271E) above, with E18K counted along it
Sequence of HOXA2 (Homo sapiens, UniProt O43364 129-215, Y150S) (O43364 129-215 Y150S): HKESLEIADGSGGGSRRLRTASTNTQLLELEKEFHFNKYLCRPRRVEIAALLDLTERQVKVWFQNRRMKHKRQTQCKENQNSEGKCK
Sequence of HOXC9 (Homo sapiens, UniProt P31274 178-260, R222W) (P31274 178-260 R222W): as the sequence (P31274 178-260 R193K) above, with K16R, R45W counted along it
Sequence of HOXB9 (Homo sapiens, UniProt P17482 171-250) (P17482 171-250): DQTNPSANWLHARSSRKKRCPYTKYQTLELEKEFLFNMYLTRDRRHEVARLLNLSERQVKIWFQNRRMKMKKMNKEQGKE
Sequence of HOXA2 (Homo sapiens, UniProt O43364 129-215) (O43364 129-215): as the sequence (O43364 129-215 Y150S) above, with S22Y counted along it
Sequence of HOXC9 (Homo sapiens, UniProt P31274 178-260, K195R) (P31274 178-260 K195R): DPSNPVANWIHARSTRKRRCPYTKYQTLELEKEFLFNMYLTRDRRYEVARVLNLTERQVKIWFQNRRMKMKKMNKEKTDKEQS

Sequence: TAATTACA
- binding signal [1]: 13.6 upbm affinity estimate (log intensity, higher = more binding, comparable within an allelic series)
- binding signal [2]: 10.3 upbm affinity estimate (log intensity, higher = more binding, comparable within an allelic series)
- binding signal [3]: 12.9 upbm affinity estimate (log intensity, higher = more binding, comparable within an allelic series)
- binding signal [4]: 12.7 upbm affinity estimate (log intensity, higher = more binding, comparable within an allelic series)
- binding signal [5]: 12.3 upbm affinity estimate (log intensity, higher = more binding, comparable within an allelic series)
- binding signal [6]: 11.9 upbm affinity estimate (log intensity, higher = more binding, comparable within an allelic series)
- binding signal [7]: 12.4 upbm affinity estimate (log intensity, higher = more binding, comparable within an allelic series)
- binding signal [8]: 12.1 upbm affinity estimate (log intensity, higher = more binding, comparable within an allelic series)
- binding signal [9]: 12.8 upbm affinity estimate (log intensity, higher = more binding, comparable within an allelic series)
- binding signal [10]: 12.9 upbm affinity estimate (log intensity, higher = more binding, comparable within an allelic series)
- binding signal [11]: 10.8 upbm affinity estimate (log intensity, higher = more binding, comparable within an allelic series)
- binding signal [12]: 12.3 upbm affinity estimate (log intensity, higher = more binding, comparable within an allelic series)
- binding signal [13]: 11.2 upbm affinity estimate (log intensity, higher = more binding, comparable within an allelic series)
- binding signal [14]: 13.6 upbm affinity estimate (log intensity, higher = more binding, comparable within an allelic series)
- binding signal [15]: 11.8 upbm affinity estimate (log intensity, higher = more binding, comparable within an allelic series)
- binding signal [16]: 11 upbm affinity estimate (log intensity, higher = more binding, comparable within an allelic series)
- binding signal [17]: 11.2 upbm affinity estimate (log intensity, higher = more binding, comparable within an allelic series)
- binding signal [18]: 11 upbm affinity estimate (log intensity, higher = more binding, comparable within an allelic series)
- binding signal [19]: 13.3 upbm affinity estimate (log intensity, higher = more binding, comparable within an allelic series)
- binding signal [20]: 12.5 upbm affinity estimate (log intensity, higher = more binding, comparable within an allelic series)

Sequence: AATTAATT
- binding signal [1]: 13.4 upbm affinity estimate (log intensity, higher = more binding, comparable within an allelic series)
- binding signal [2]: 10.3 upbm affinity estimate (log intensity, higher = more binding, comparable within an allelic series)
- binding signal [3]: 12.9 upbm affinity estimate (log intensity, higher = more binding, comparable within an allelic series)
- binding signal [4]: 12.5 upbm affinity estimate (log intensity, higher = more binding, comparable within an allelic series)
- binding signal [5]: 12.2 upbm affinity estimate (log intensity, higher = more binding, comparable within an allelic series)
- binding signal [6]: 12.1 upbm affinity estimate (log intensity, higher = more binding, comparable within an allelic series)
- binding signal [7]: 12.7 upbm affinity estimate (log intensity, higher = more binding, comparable within an allelic series)
- binding signal [8]: 12.2 upbm affinity estimate (log intensity, higher = more binding, comparable within an allelic series)
- binding signal [9]: 12.8 upbm affinity estimate (log intensity, higher = more binding, comparable within an allelic series)
- binding signal [10]: 12.8 upbm affinity estimate (log intensity, higher = more binding, comparable within an allelic series)
- binding signal [11]: 10.9 upbm affinity estimate (log intensity, higher = more binding, comparable within an allelic series)
- binding signal [12]: 12.2 upbm affinity estimate (log intensity, higher = more binding, comparable within an allelic series)
- binding signal [13]: 11.6 upbm affinity estimate (log intensity, higher = more binding, comparable within an allelic series)
- binding signal [14]: 13.3 upbm affinity estimate (log intensity, higher = more binding, comparable within an allelic series)
- binding signal [15]: 11.9 upbm affinity estimate (log intensity, higher = more binding, comparable within an allelic series)
- binding signal [16]: 11.2 upbm affinity estimate (log intensity, higher = more binding, comparable within an allelic series)
- binding signal [17]: 11.3 upbm affinity estimate (log intensity, higher = more binding, comparable within an allelic series)
- binding signal [18]: 11 upbm affinity estimate (log intensity, higher = more binding, comparable within an allelic series)
- binding signal [19]: 12.8 upbm affinity estimate (log intensity, higher = more binding, comparable within an allelic series)
- binding signal [20]: 12.4 upbm affinity estimate (log intensity, higher = more binding, comparable within an allelic series)

Sequence: CATAATTA
- binding signal [1]: 13.6 upbm affinity estimate (log intensity, higher = more binding, comparable within an allelic series)
- binding signal [2]: 10.3 upbm affinity estimate (log intensity, higher = more binding, comparable within an allelic series)
- binding signal [3]: 12.8 upbm affinity estimate (log intensity, higher = more binding, comparable within an allelic series)
- binding signal [4]: 12.6 upbm affinity estimate (log intensity, higher = more binding, comparable within an allelic series)
- binding signal [5]: 12.3 upbm affinity estimate (log intensity, higher = more binding, comparable within an allelic series)
- binding signal [6]: 11.9 upbm affinity estimate (log intensity, higher = more binding, comparable within an allelic series)
- binding signal [7]: 12.5 upbm affinity estimate (log intensity, higher = more binding, comparable within an allelic series)
- binding signal [8]: 11.9 upbm affinity estimate (log intensity, higher = more binding, comparable within an allelic series)
- binding signal [9]: 12.8 upbm affinity estimate (log intensity, higher = more binding, comparable within an allelic series)
- binding signal [10]: 12.8 upbm affinity estimate (log intensity, higher = more binding, comparable within an allelic series)
- binding signal [11]: 11 upbm affinity estimate (log intensity, higher = more binding, comparable within an allelic series)
- binding signal [12]: 12.2 upbm affinity estimate (log intensity, higher = more binding, comparable within an allelic series)
- binding signal [13]: 11.3 upbm affinity estimate (log intensity, higher = more binding, comparable within an allelic series)
- binding signal [14]: 13.6 upbm affinity estimate (log intensity, higher = more binding, comparable within an allelic series)
- binding signal [15]: 11.7 upbm affinity estimate (log intensity, higher = more binding, comparable within an allelic series)
- binding signal [16]: 11.1 upbm affinity estimate (log intensity, higher = more binding, comparable within an allelic series)
- binding signal [17]: 11.3 upbm affinity estimate (log intensity, higher = more binding, comparable within an allelic series)
- binding signal [18]: 11.1 upbm affinity estimate (log intensity, higher = more binding, comparable within an allelic series)
- binding signal [19]: 13 upbm affinity estimate (log intensity, higher = more binding, comparable within an allelic series)
- binding signal [20]: 12.4 upbm affinity estimate (log intensity, higher = more binding, comparable within an allelic series)

Sequence: GCAATTAA
- binding signal [1]: 13.2 upbm affinity estimate (log intensity, higher = more binding, comparable within an allelic series)
- binding signal [2]: 10.5 upbm affinity estimate (log intensity, higher = more binding, comparable within an allelic series)
- binding signal [3]: 13.1 upbm affinity estimate (log intensity, higher = more binding, comparable within an allelic series)
- binding signal [4]: 12.8 upbm affinity estimate (log intensity, higher = more binding, comparable within an allelic series)
- binding signal [5]: 12.4 upbm affinity estimate (log intensity, higher = more binding, comparable within an allelic series)
- binding signal [8]: 12.6 upbm affinity estimate (log intensity, higher = more binding, comparable within an allelic series)
- binding signal [9]: 13.1 upbm affinity estimate (log intensity, higher = more binding, comparable within an allelic series)
- binding signal [10]: 13 upbm affinity estimate (log intensity, higher = more binding, comparable within an allelic series)
- binding signal [12]: 12.6 upbm affinity estimate (log intensity, higher = more binding, comparable within an allelic series)
- binding signal [14]: 13.2 upbm affinity estimate (log intensity, higher = more binding, comparable within an allelic series)
- binding signal [15]: 12.4 upbm affinity estimate (log intensity, higher = more binding, comparable within an allelic series)
- binding signal [16]: 11.1 upbm affinity estimate (log intensity, higher = more binding, comparable within an allelic series)
- binding signal [18]: 10.8 upbm affinity estimate (log intensity, higher = more binding, comparable within an allelic series)
- binding signal [19]: 12.6 upbm affinity estimate (log intensity, higher = more binding, comparable within an allelic series)
- binding signal [20]: 12.7 upbm affinity estimate (log intensity, higher = more binding, comparable within an allelic series)

Sequence: AATAATTA
- binding signal [1]: 13.5 upbm affinity estimate (log intensity, higher = more binding, comparable within an allelic series)
- binding signal [2]: 10.3 upbm affinity estimate (log intensity, higher = more binding, comparable within an allelic series)
- binding signal [3]: 12.7 upbm affinity estimate (log intensity, higher = more binding, comparable within an allelic series)
- binding signal [4]: 12.4 upbm affinity estimate (log intensity, higher = more binding, comparable within an allelic series)
- binding signal [5]: 12.2 upbm affinity estimate (log intensity, higher = more binding, comparable within an allelic series)
- binding signal [6]: 11.8 upbm affinity estimate (log intensity, higher = more binding, comparable within an allelic series)
- binding signal [7]: 12.3 upbm affinity estimate (log intensity, higher = more binding, comparable within an allelic series)
- binding signal [8]: 11.9 upbm affinity estimate (log intensity, higher = more binding, comparable within an allelic series)
- binding signal [9]: 12.7 upbm affinity estimate (log intensity, higher = more binding, comparable within an allelic series)
- binding signal [10]: 12.6 upbm affinity estimate (log intensity, higher = more binding, comparable within an allelic series)
- binding signal [11]: 10.8 upbm affinity estimate (log intensity, higher = more binding, comparable within an allelic series)
- binding signal [12]: 11.9 upbm affinity estimate (log intensity, higher = more binding, comparable within an allelic series)
- binding signal [13]: 11.1 upbm affinity estimate (log intensity, higher = more binding, comparable within an allelic series)
- binding signal [14]: 13.3 upbm affinity estimate (log intensity, higher = more binding, comparable within an allelic series)
- binding signal [15]: 11.6 upbm affinity estimate (log intensity, higher = more binding, comparable within an allelic series)
- binding signal [16]: 11.1 upbm affinity estimate (log intensity, higher = more binding, comparable within an allelic series)
- binding signal [17]: 11.2 upbm affinity estimate (log intensity, higher = more binding, comparable within an allelic series)
- binding signal [18]: 10.9 upbm affinity estimate (log intensity, higher = more binding, comparable within an allelic series)
- binding signal [19]: 12.9 upbm affinity estimate (log intensity, higher = more binding, comparable within an allelic series)
- binding signal [20]: 12.3 upbm affinity estimate (log intensity, higher = more binding, comparable within an allelic series)
